Bioassay records from PubChem BioAssay.
FBW7 act: human FBW7 E3 ligase activation, primary screen; AlphaScreen FBW7–phospho-cyclin E peptide binding, activator screen; normalized activity (activation), % at 26.1 µM; 650,000 tested, 0.13% active; AID 1259310; in the data active means normalized activity above about 1.9%;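 further: purified mutant Fbw7 with reduced substrate affinity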
GPR151 ag: activates the human receptor GPR151 | activation, % at 11.2 µM | PathHunter beta-arrestin GPR151 cells, luminescence | 650,000 tested, 1% active; in the data active means activation above about 4.9%
Target sequence (Q8TDV0 whole entry, looked up): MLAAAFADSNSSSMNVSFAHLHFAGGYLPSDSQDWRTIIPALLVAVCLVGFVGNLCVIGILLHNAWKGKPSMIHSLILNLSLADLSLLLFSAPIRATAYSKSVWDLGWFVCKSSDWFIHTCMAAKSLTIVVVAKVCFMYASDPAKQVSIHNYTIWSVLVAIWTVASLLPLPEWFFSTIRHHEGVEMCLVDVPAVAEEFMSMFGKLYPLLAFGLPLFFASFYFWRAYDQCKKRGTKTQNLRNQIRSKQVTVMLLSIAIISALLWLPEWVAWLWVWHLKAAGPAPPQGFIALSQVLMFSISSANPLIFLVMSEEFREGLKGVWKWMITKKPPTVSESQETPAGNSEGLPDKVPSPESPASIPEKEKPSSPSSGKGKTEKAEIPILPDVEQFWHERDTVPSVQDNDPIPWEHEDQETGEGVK
MITF primary: human MITF inhibition, primary screen. O75030. AlphaScreen MITF homodimerization, bead proximity signal. inhibition, % at 2.6 µM. 650,000 tested, 0.91% active; in the data active means inhibition above about 50%
TEAD-YAP inh: TEAD-YAP interaction inhibition; 640,000 tested, 1.4% active; HEK-TIYL cells, TEAD-Gal4/YAP UAS-luciferase luminescence; inhibition, % at 9.12 µM; in the data active means inhibition above about 32%
GPR151 conf act: confirmation of human GPR151 activators. 6,700 tested, under 10 active. activation, % at 11.2 µM. shares compounds with GPR151 ag. GPR151 PathHunter beta-arrestin cells, luminescence, 90 min; % of EA-reagent control over plate median;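 active means mean percent activation across replicates above the confirmation screen cutoff of 4.91%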
GPR119 counter: GPR119 activation, counter-screen for GPR151 activators; shares compounds with GPR151 ag; GPR119 PathHunter beta-arrestin cells, luminescence, 90 min; 0 = compound-well median, 100 = enzyme-acceptor control; activation, % at 11.2 µM; 6,700 tested, 0.3% active;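 active means mean percent activation in the counterscreen above 29.09%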;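 further: counterscreen on off-target GPR119 to flag nonselective hits from the GPR151 activator screen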
Large screens that a line does not name were inactive (follow-up assays come after a bar, where shown). An excerpt weighted towards active compounds, which were near 3.5% of everything screened.

CCCNc1ccnc2c(-c3ccc(N(C)C)cc3)cnn12	none
CCC1CCC2(CC1)SCC(=O)N2c1ccccc1 (stereo not drawn)	none
CCN(CC)c1nc(NCCCN2CCCC2=O)nc(NC2CC2)n1	GPR151 ag 5.1 | GPR151 conf act inactive | GPR119 counter inactive
N#CCSc1nc2cc(C(=O)N3CCN(c4ccccc4)CC3)ccc2c(=O)n1C1CCCCC1	GPR151 ag 11.1 | GPR151 conf act inactive | GPR119 counter inactive
Nc1nc(CSc2nnnn2Cc2ccccc2)nc(N2CCOCC2)n1	GPR151 ag 7.6 | GPR151 conf act inactive | GPR119 counter inactive
CCN(Cc1ccccc1)C(=O)C1CC2CCCN2C12C(=O)Nc1ccccc12 (stereo not drawn)	none
COc1ccc(-n2ncc3c(N4CCN(c5ccccc5)CC4)ncnc32)cc1	none
Cc1noc(C(=O)Nc2c(C)nn(Cc3ccccc3)c2C)c1Cl	GPR151 ag 5.3 | GPR151 conf act inactive | GPR119 counter inactive
Cc1noc(C)c1-c1nc(NCCOc2ccccc2)c2ncn(CCN3CCCC3=O)c2n1	GPR151 ag 6.1 | GPR151 conf act inactive | GPR119 counter inactive
CCOc1ccc(NC(=O)COc2coc(CN3CCN(c4ccccc4F)CC3)cc2=O)cc1	none
Cc1cc(C)cc(NC(=O)c2cnn3ccccc23)c1	none
CC(C)CNC(=O)CN(Cc1ccc(Br)cc1)S(=O)(=O)c1ccccc1	none
CC(=O)c1oc2ccccc2c1NC(=O)CN1CCCCC1	GPR151 ag 5.6 | GPR151 conf act inactive | GPR119 counter inactive
COCCn1c(/C=C/c2ccccc2)nc2ccccc21	none
Cc1ccc(NC(=O)C(CC(=O)O)NCc2ccco2)cc1 (stereo not drawn)	GPR151 ag 7.6 | GPR151 conf act inactive | GPR119 counter inactive
CCOc1ccc(CCNC(=O)c2[nH]c(C)c(C(C)=O)c2C)cc1OCC	GPR151 ag 14 | GPR151 conf act inactive | GPR119 counter inactive
C(=N\n1cnnc1)/c1ccc2c(c1)OCCO2	GPR151 ag 12.3 | GPR151 conf act inactive | GPR119 counter inactive
COc1cc(Nc2cc(C)nc(N3CCc4ccccc4C3)n2)cc(OC)c1OC	none
CCCCCCCCCCCCCCCC(=O)SCCOP(=O)(O)OCC[N+](C)(C)C	GPR151 ag 5.4 (no result: FBW7 act, TEAD-YAP inh) | GPR151 conf act inactive | GPR119 counter inactive
O=[N+]([O-])c1ccc(N2CCN(Cc3ccoc3)CC2)cc1	none
O=C(O)CCS(=O)(=O)c1ccc(Cl)c(Cl)c1	none
CNS(=O)(=O)c1cccc(C(=O)OCC(N)=O)c1	GPR151 ag 8.8 | GPR151 conf act inactive | GPR119 counter inactive
COc1ccc2c(CN3C(=O)C(=O)N(C4CCCC4)C3=O)cc(=O)oc2c1	GPR151 ag 10 | GPR151 conf act inactive | GPR119 counter inactive
COc1ccc(C2Nn3c(C)nnc3SC2C(=O)N2CCCC2)cc1Br (stereo not drawn)	GPR151 ag 5.1 | GPR151 conf act inactive | GPR119 counter inactive
COc1cccc(/C=N/NC(=O)c2cccs2)c1	none
O=C(NCCC1=CCCCC1)C1CC(=O)N(C2CCCC2)C1 (stereo not drawn)	GPR151 ag 5.5 | GPR151 conf act inactive | GPR119 counter inactive
O=C(CN1CCN(C(=O)NC2CCCCC2)CC1)c1ccco1	none
COc1ccc(N2C3=[N+](CCCC3)CC2(C)O)cc1 (stereo not drawn)	none
COc1ccccc1/C=C/CN1CCN(Cc2cccs2)C(CCO)C1 (stereo not drawn)	GPR151 ag 6.9 | GPR151 conf act inactive | GPR119 counter inactive
O=C(Cn1c(=O)oc2ccccc21)NCc1cccc(F)c1	GPR151 ag 9.5 | GPR151 conf act inactive | GPR119 counter inactive
COc1ccc(-c2cc(C(=O)NCC(C)C)no2)cc1OC	none
Oc1oc(-c2ccc(Cl)cc2)nc1C=Nc1ccc(Br)cc1	none
CC(NS(=O)(=O)c1ccc2c(c1)NC(=O)CC(=O)N2)c1ccccc1 (stereo not drawn)	GPR151 ag 8.3 | GPR151 conf act inactive | GPR119 counter inactive
CC1CCCC(N2CCN(C3CCN(Cc4ccccc4)CC3)CC2)C1 (stereo not drawn)	none
CCCn1c(-c2nc(OC)cc(OC)n2)n[nH]c1=S	GPR151 ag 7.0 | GPR151 conf act inactive | GPR119 counter inactive
NS(=O)(=O)c1ccc(NC(=O)CCS(=O)(=O)c2ccc(Cl)cc2)cc1	none
Fc1ccc(N=c2oc3ccccc3cc2-c2nc3ccccc3[nH]2)cc1	none
CC[C@@H]1NC(=O)[C@@H]2C[C@H](NC(=O)OCc3ccccc3)CN2C1=O	GPR151 ag 5.8 | GPR151 conf act inactive | GPR119 counter inactive
Cn1c(=O)c2c(nc(Cl)n2Cc2c(F)cccc2Cl)n(C)c1=O	none
Nc1nc(-c2ccc(C(=O)NC3CC3)cc2)nc2c1ncn2C1CCCCC1	GPR151 ag 6.2 | GPR151 conf act inactive | GPR119 counter inactive
Cc1ccc(NC(=O)c2sc3ncnc(N4CCCCC4C)c3c2C)cc1F (stereo not drawn)	none
COC(=O)[C@@H]1CCCN1Cc1ccc2c(c1)CN(Cc1c[nH]c3ccccc13)CCO2	GPR151 ag 6.9 | GPR151 conf act inactive | GPR119 counter inactive
CCOC(=O)c1c(NC(=O)CSc2nnc(CNC(=O)c3ccc(OC)cc3)n2-c2ccc([N+](=O)[O-])cc2)sc2c1CCCCC2	GPR151 ag 5.9 | GPR151 conf act inactive | GPR119 counter inactive
Fc1cc(-c2ccnc(Nc3ccc(-n4cnc(Br)n4)cc3)n2)cc(N2CCOCC2)c1	none
CN1C(=O)/C(=C2\SC(=S)N(c3ccc(CC(=O)O)cc3)C2=O)c2ccccc21	GPR151 ag 6.9 | GPR151 conf act inactive | GPR119 counter inactive
Cc1nc(SCc2ccccc2)n[nH]1	none
Cc1cc2nc3c(=O)n(C4CCCCCC4)c(=O)[nH]c3nc2cc1N	GPR151 ag 5.1 | GPR151 conf act inactive | GPR119 counter inactive
CC(C)(C)OC(=O)N1CCC[C@@H]1C(=O)Nc1ccc2[nH]ncc2c1	GPR151 ag 5.8 | GPR151 conf act inactive | GPR119 counter inactive
CCCCSc1nc(N2CCCC2)c2c(c1C#N)CC(C)(C)OC2	none
Cc1ccc(NCc2ccccc2O)cc1	none
O=C1OC(c2ccc(Cl)cc2Cl)=N/C1=C\c1cccc(Cl)c1Cl	GPR151 ag 8.0 | GPR151 conf act inactive | GPR119 counter inactive
O=C1CC(c2cc3c(cc2[N+](=O)[O-])OCO3)c2ccc3ccccc3c2N1 (stereo not drawn)	GPR151 ag 12 | GPR151 conf act inactive | GPR119 counter inactive
COCCCNC(=O)CSc1nc2cc(C(=O)NCCc3ccc(OC)c(OC)c3)ccc2c2nc3ccccc3n12	none
